H9c2 TAG inh – inhibitors of triacylglycerol accumulation; H9c2 cells, Nile Red lipid (TAG) fluorescence; cells loaded with 200 µM oleic acid; inhibition, % at 12.5 µM; hit rate 0.66% among 230,000; AID 651582;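 active means pattern-corrected inhibition of lipid staining of at least 50% with the nuclear-stain viability signal not falling by more than 50%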;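 further: 0% = DMSO wells and 100% = triacsin C control wells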
aSyn 5UTR inh – 5' untranslated region of α-synuclein, MLPCN primary screen. AID 1813. hit rate 0.82% among 300,000. alpha-synuclein 5'UTR reporter, inhibitor activity. inhibition, % (tested at 7.5 µM); in the data active means inhibition above about 60%; inconclusive means no clear call, values can overlap the other calls;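 further: H4 neuroglioblastoma cells stably carrying SNCA 5'UTR luciferase fusion; 0% = DMSO wells and 100% = positive control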
Gli-Sufu block – Gli-Sufu pathway antagonism | Sufu-KO-LIGHT fibroblasts, Gli luciferase reporter luminescence | inhibition, % at 5 µM | hit rate 0.74% among 340,000 | AID 588413;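 active means inhibition above about 55%, limit read from the data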;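 further: 0% = DMSO-treated cells and 100% = wells with medium but no cells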
Shn3 inh set2 – reduces Shn3 3'UTR luciferase signal in osteoblasts | Clone20 osteoblast Shn3 3'UTR firefly luciferase, 24 h | inhibition, % at 12.5 µM | AID 588674 | hit rate 0.52% among 360,000;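 active means mean inhibition of at least 75% with every replicate also reaching 75%; inconclusive means mean inhibition at least 75% but some replicate below; inactive means mean inhibition below 75%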;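 further: 0% = median of neutral control wells and 100% = pilot-screen positive control compound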
697 NFkB inh – inhibitors of the PMA/ionomycin-induced NF-kB reporter in 697 B cells. 697 B-cell NF-kB luciferase reporter, 16 h. inhibition, % at 4 µM. AID 435022. hit rate 0.33% among 330,000; in the data active means inhibition above about 35%
Jurkat NFkB inh – lowers PMA/ionomycin-induced NF-kB signal in Jurkat cells; hit rate 0.53% among 330,000; inhibition, % at 4 µM; PMA/ionomycin-induced NF-kB luciferase reporter, luminescence; in the data active means inhibition above about 50%
Gli-Sufu confirm – confirmation of Gli-SUFU pathway antagonists | shares compounds with Gli-Sufu block | Sufu-KO-LIGHT cells, Gli luciferase reporter, luminescence | inhibition, % at 5 µM | hit rate 40% among 2,500 | AID 602428;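 active means mean inhibition at 5 µM reaching about 45%, limit read from the data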;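 further: plate controls were DMSO-treated cells for no effect and wells lacking cells for full effect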
Gli cytotox – cytotoxicity counter-screen for Gli-SUFU antagonists | Sufu-KO-LIGHT cells cytotoxicity, ATP luminescence | hit rate 32% among 2,500 | cytotoxicity, % at 5 µM | shares compounds with Gli-Sufu block;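 active means mean cytotoxicity at 5 µM above about 25%, limit read from the data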;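 further: cells exposed to compound overnight for roughly 16 to 18 hours; plate controls were DMSO wells with cells for no effect and medium without cells for full effect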
Wnt3a cs – counter-screen for Gli-SUFU antagonists: Wnt3a reporter inhibition; hit rate 20% among 2,500; shares compounds with Gli-Sufu block; inhibition, % at 6.25 µM; Wnt-LIGHT cells, Wnt3a-driven luciferase reporter, luminescence;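 active means mean inhibition above about 25%, limit read from the data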
An asterisk follows results filed as active; ? = inconclusive; . = no result shown. Hits are enriched below; roughly 2.3% of the tested compounds scored in any of these assays.

SMILES	H9c2 TAG inh	aSyn 5UTR inh	Gli-Sufu block	Shn3 inh set2	697 NFkB inh	Jurkat NFkB inh	Gli-Sufu confirm	Gli cytotox	Wnt3a cs
COc1ccc2nc3ccccc3nc2c1NC(=O)c1ccc(Cl)cc1Cl	.	-12.0	71.4*	19.6	-19.0	-5.0	30.6	19.6	-26.3
COc1ccc(C(=O)N/C(=C\c2cccc3ccccc23)C(=O)N2CCN(C)CC2)cc1OC	2.6	19.3	-9.2	1.6	7.0	-1.8	.	.	.
CC1(C)CC(N2CCCC2)=CC(=[N+]2CCCC2)C1	.	-24.4	81.9*	63.7	19.6	36.4	85.5*	34.2*	34.9*
Cc1cc(CN(C)C(=O)c2cc(COc3ccc4ncccc4c3)on2)on1	-17.9	-0.6	33.1	78.9	-41.2	36.9	.	.	.
CC(C)NS(=O)(=O)c1ccc2c(c1)oc(=O)n2C	-1.7	15.2	57.2*	10.0	-2.5	-1.3	10.4	2.3	-10.4
Cc1ccc(CN2CCC(CNS(=O)(=O)c3ccc(-c4ccc(=O)[nH]n4)s3)CC2)cc1	.	2.4	60.3*	11.1	11.0	-1.2	20.8	11.6	12.5
CCOc1ccc2nc(N3CCCC(C(=O)NCCCN4CCCCC4)C3)sc2c1 (stereo not drawn)	.	-86.1	65.5*	-45.7	-29.3	-27.3	20.1	11.3	-212.5
COc1ccc(/C=C2\CC/C(=C\c3ccc(OC)c(OC)c3)C2=O)cc1OC	.	-73.9	-15.0	-36.6	-17.8	-1.9	.	.	.
Cc1cc(C)c2nc(Nc3nc(-c4ccccc4)cc(=O)[nH]3)nc(C)c2c1	16.8	-4.9	-17.1	-19.8	5.4	2.9	.	.	.
CCC(C)(C)NC(=O)C(c1sccc1C)N(Cc1ccco1)C(=O)c1csnn1 (stereo not drawn)	.	1.6	-5.8	15.2	6.2	9.5	.	.	.
O=C(NCc1ccccc1)C1=C[C@H](C2CCCCC2)C[C@H](OCCCCO)O1	1.7	-9.8	7.2	6.6	3.2	12.5	.	.	.
CCCN(CCC)c1nc(N)nc(-c2cc(Cl)ccc2OC)n1	-5.2	21.8	1.3	10.8	3.2	7.8	.	.	.
COC(=O)c1ccc(C2c3[nH]c4ccccc4c3C[C@H]3C(=O)N(C)CC(=O)N23)cc1 (stereo partly drawn)	.	-14.9	-1.6	4.6	-14.6	-27.2	.	.	.
COCC(=O)Nc1c(C(=O)Nc2ccc3c(c2)OCO3)oc2ccccc12	.	-116.7	-78.1	-74.8	-64.5	-74.7	.	.	.
S=C(Nc1ccc2nc(-c3ccccn3)c(-c3ccccn3)nc2c1)N1CCCCC1	6.0	.	53.6	-0.5	13.8	5.6	31.0	11.5	3.3
Cc1cccc(-n2ncc3c(N(C)C4CCCCC4)ncnc32)c1	-8.4	66.0*	55.6*	75.6	-79.2	27.2	76.4*	68.9*	99.0*
CCOc1ccc(CCNC(=O)CSCC(=O)Nc2cccc(C)c2)cc1OCC	38.1	13.9	0.0	13.3	-10.9	6.9	.	.	.
Cc1ccccc1-n1c(=O)cc(N2CCc3ccccc32)[nH]c1=O	8.1	-16.6	63.3*	2.0	-0.3	14.2	29.2	-11.4	-4.1
COC(=O)CCCCCCCCCC[N+]1(C)CCCCC1	-6.7	-1.6	1.9	14.5	-0.2	1.9	.	.	.
c1csc(CCNc2ncnc3sc4c(c23)CCC4)c1	-36.4	12.3	55.6*	88.1*	-11.8	30.5	59.6*	29.6*	1.2
S=c1[nH]nc(CSCCOc2ccc(Cl)cc2Cl)o1	11.5	-2.3	55.0	-10.6	-48.9	-15.7	14.8	6.7	-27.6
CCCCCC(=O)Nc1sc(C)c(C)c1C#N	.	-53.5	66.1*	-8.5	-19.0	-5.0	12.0	1.8	-37.2
COc1ccc(CN(C(=O)/C=C/C(=O)c2ccc(OC)cc2O)C(C(=O)NC2CCCCC2)c2ccncc2)cc1 (stereo not drawn)	.	13.5	10.2	-2.3	10.1	5.0	.	.	.
Cc1ccc(C)[n+](CC(=O)c2ccc(-c3ccccc3)cc2)c1	-5.1	-11.6	55.5*	66.1	-8.7	19.3	35.9	15.8	-21.1
COc1ccccc1S(=O)(=O)Nc1cccc(-c2nnc3n2CCCCC3)c1	-1.6	-17.6	-1.6	9.6	-5.4	6.2	.	.	.
SMILES	H9c2 TAG inh	aSyn 5UTR inh	Gli-Sufu block	Shn3 inh set2	697 NFkB inh	Jurkat NFkB inh	Gli-Sufu confirm	Gli cytotox	Wnt3a cs
CCCCN1C(=O)c2ccc(C(=O)Nc3ccc(C)c(S(=O)(=O)N(C)C)c3)cc2C1=O	.	-15.8	9.9	26.2	-33.3	6.9	.	.	.
Cc1ccc(S(=O)(=O)N2CCN(C(=O)C3CCN(c4ncnc5sc(C)c(C)c45)CC3)CC2)c(C)c1	-20.9	.	66.5*	92.1*	.	.	60.4*	6.1	-42.0
O=C1N(c2ccc(Cl)c(Cl)c2)CN(Cc2ccccc2)CN1n1cnnc1	.	23.8	-7.3	8.5	18.6	10.2	.	.	.
COc1ccc(C(=O)NCc2nnc(SCC(=O)Nc3cc(OC)ccc3OC)o2)cc1	.	-5.4	52.1	-11.2	-14.2	5.8	13.7	1.9	6.2
Cc1cc(C(=O)CSc2nc(N)cc(=O)[nH]2)c(C)n1-c1ccc(OC(F)F)cc1	-9.3	9.8	68.0*	78.4	20.3	39.5	64.7*	38.2*	21.5
CC(C)n1cc(C(=O)NC2CC(C)(C)Cc3c2cnn3-c2ccccc2)cn1 (stereo not drawn)	.	14.5	9.2	4.2	13.3	19.4	.	.	.
CC1=CC(C)C2(COC(c3ccc[n+](C)c3)OC2)C(C)C1 (stereo not drawn)	-34.6	.	58.1*	16.5	.	.	53.0*	16.6	-3.8
O=C(N/N=C/c1ccccc1F)NC12CC3CC(CC(C3)C1)C2	.	-114.8	-26.9	-101.9	-108.8	-65.6	.	.	.
Cc1nc(N2CCN(C(=O)c3ccco3)CC2)c2c3c(sc2n1)CCCC3	.	3.7	15.9	23.6	2.9	12.8	.	.	.
c1ccc(Nc2nc(-c3cccnc3)cs2)nc1	-7.8	-39.3	-137.2	-47.5	-127.5	-121.8	.	.	.
Cc1ccc(C(=O)N2CCN(S(=O)(=O)c3ccccc3C#N)CC2)cc1S(=O)(=O)N1CCOCC1	-2.4	.	3.2	-52.3	14.9	-2.4	.	.	.
O=C(C(=Cc1ccccc1)CN1CCCCC1)c1ccccc1	81.6	.	60.3*	95.0*	.	.	77.5*	12.7	68.9*
O=C(Nc1ccc([N+](=O)[O-])cc1Cl)c1cccc([N+](=O)[O-])c1	-21.7	.	.	-24.8	.	.	.	.	.
Cc1cc(/C=N/NC(=O)c2ccncc2)c(C)n1-c1ccccc1	16.7	-47.2	-16.2	-36.1	-24.5	-2.8	.	.	.
Cc1ccc(NC(=O)c2ccc(NCC3CCCO3)c([N+](=O)[O-])c2)cc1Cl (stereo not drawn)	46.6	-38.1	2.0	-9.5	-27.7	-61.7	.	.	.
Cn1c(=N)n(CC(=O)O)c2ccccc21	-0.3	-9.5	-2.1	-2.2	1.4	13.3	.	.	.
Cc1ccc(NC(=S)Nc2cc(C(=O)O)ccc2N2CC3CC(C2)c2cccc(=O)n2C3)cc1C (stereo not drawn)	-14.6	-60.7	79.0*	-11.0	4.7	0.3	-3.9	21.6	-6.8
O=C(O)Cn1c(-c2ccccc2)nc2ccccc21	-0.1	-6.0	95.8*	-6.3	-1.0	3.6	28.8	7.6	4.5
